# Screening data as filed in PubChem.
# MITF inhib = inhibitors of MITF, primary screen, MITF inhibitor project, cell-based, luminescence; TRPM1 promoter luciferase, 24 h; inhibition, % (no concentration beside the values); 37,000 tested, 0.28% active; AID 2240, 2010; in the data active = inhibition above about 85%;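 note: human melanocyte line stably carrying TRPM1 promoter luciferase reporter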
# PD-1 reversal = activators reversing PD-1 mediated T-cell inhibition, primary screen, luminescence, primary human CD4 T cells, PD-L1 beads; activation, % (no concentration beside the values); AID 2316, 2010; CellTiter-Glo 96 h; 29,000 tested, under 10 active; call rule not given here;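 note: 0% = median vehicle wells and 100% = positive control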
# YB-1 expr inh = inhibitors of YB-1 gene expression, primary screen, cell-based, fluorescence. U2OS, qRT-PCR YB-1 vs CDIP delta delta Cp, 16 h; stronger effect = higher value; zero = DMSO, each unit about twofold. delta delta Cp (YB-1 minus CDIP) (concentration not given with the values). 30,000 tested, 0.37% active. AID 434959, 2010;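 active = delta delta Cp rounded down to an integer at or above 3, about 3 SD of DMSO wells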;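 note: higher means less YB-1 transcript or more CDIP transcript relative to DMSO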
# ROS inducer = ROS inducers in U2OS cancer cells, primary screen, cell-based, H2DCF-DA fluorescence; U2OS ROS induction; ROS induction (% of piperlongumine), % at 10 µM; 46,000 tested, 2% active; AID 624156, 2012; in the data active = ROS induction above about 79%, passing the limit was not always enough;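 note: 0% = DMSO vehicle median and 100% = reference compound median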
# NOMO-1 viab = NOMO-1 AML cell viability reduction, primary screen, STK33 inhibitor project, CellTiter-Glo luminescence | 37,000 tested, 7.5% active | NOMO-1 AML viability, 72 h | inhibition, % (test concentration not listed) | AID 2330, 2010; in the data active = inhibition above about 80%
# Starred values were filed as active, the others as inactive; . = no result given. Shown is part of a subset that was picked to be rich in hits.
SMILES,MITF inhib,PD-1 reversal,YB-1 expr inh,ROS inducer,NOMO-1 viab
Cc1cccc(-c2nnc(SCC(=O)Nc3c(Cl)cc(Cl)cc3Cl)o2)c1,7.7,.,.,.,-14.8
C[C@H]1CN([C@@H](C)CO)C(=O)c2cccc(NC(=O)C3CCCCC3)c2O[C@H]1CN(C)Cc1ccc(C(=O)Nc2ccccc2N)cc1,-0.1,-4.3,-0.229,35.0,127.2*
C[C@@H]1CN([C@@H](C)CO)C(=O)c2cccc(NC(=O)c3ccc(-c4nccs4)cc3)c2O[C@H]1CN(C)Cc1ccc(Oc2ccccc2)cc1,59.8,-1.0,-0.533,54.2,111.3*
O=C(Nc1ccc(I)cc1C(=O)NCCN1CCOCC1)c1ccco1,2.1,.,.,.,-4.1
CCn1c2ccccc2n2c(SCCOc3ccc(C)cc3)nnc12,-9.2,.,.,.,30.1
COc1ccc(CN(C)C[C@@H]2OCCCC[C@@H](C)Oc3ccc(NC(=O)c4ccncc4)cc3C(=O)N([C@H](C)CO)C[C@@H]2C)cc1,-10.0,.,-0.217,11.6,3.5
Clc1ccc(-c2ncc3ccccn23)cc1,4.5,-2.2,-0.369,25.1,129.2*
COc1ccc(S(=O)(=O)N(C)C[C@@H]2OCCCC[C@@H](C)Oc3ccc(NS(=O)(=O)c4ccc(F)cc4)cc3C(=O)N([C@H](C)CO)C[C@@H]2C)cc1,35.5,.,-0.236,128.3*,63.5
C[C@@H]1CN([C@@H](C)CO)C(=O)c2cccc(NC(=O)CCCCCC(=O)Nc3ccccc3N)c2O[C@H]1CN(C)C,5.1,-0.4,-0.102,-9.8,32.5
CC(C)NC(=O)Nc1ccc2c(c1)CC(=O)N([C@@H](C)CO)C[C@H](C)[C@@H](CN(C)C(=O)Nc1ccc(F)cc1)O2,-5.2,0.1,-0.658,-14.6,9.5
Cc1ccccc1NC(=O)c1ccc2nc(N3CCC(C)CC3)sc2c1,.,.,.,13.1,.
C[C@H](CO)N1C[C@H](C)[C@H](CN(C)S(=O)(=O)c2cccc(F)c2)Oc2ncc(-c3cccc(C(F)(F)F)c3)cc2C1=O,.,.,0.0743,30.7,.
O=C(CSC1CC(=O)N(c2ccccc2)C1=O)Nc1ccc(Cl)c(Cl)c1 (configuration not stated),0.2,.,.,.,9.9
Cc1ccc2nc(C(F)(F)F)cc(N3CCN(/C=C(/C#N)S(=O)(=O)c4ccccn4)CC3)c2c1,.,.,.,92.7*,.
O=C(c1ccc(Oc2ccccc2)cc1)c1coc2ccc(O)cc12,63.3,0.0,-0.552,61.2,139.3*
Cc1ccc(-c2nc(NCCC3=CCCCC3)c3ccccc3n2)cc1,.,.,.,21.4,.
C#CCN1C(=O)C(O)(CC(=O)c2ccc(C)o2)c2ccccc21 (configuration not stated),7.1,-0.7,.,-13.0,120.3*
COc1cccc2cc(-c3nnc(SCC(=O)Nc4cccc(Br)c4)n3C)oc12,36.2,-14.3,.,2.2,106.6*
c1cc(-c2nn[nH]n2)ccc1OCc1nn[nH]n1,-23.3,-1.2,.,-9.9,2.8
O=C(NCCN1CCOCC1)c1cnn2c(C(F)F)cc(-c3ccccc3)nc12,-11.8,-4.7,.,67.2,1.8
C[C@H](CO)N1C[C@H](C)[C@@H](CN(C)Cc2ccc(Cl)c(Cl)c2)Oc2ccc(NC(=O)Nc3cccc4ccccc34)cc2C1=O,27.5,-2.8,0.3,32.4,111.6*
C[C@H](CO)N1C[C@H](C)[C@H](CN(C)Cc2ccc(C(=O)Nc3ccccc3N)cc2)Oc2ccc(NC(=O)CCN3CCOCC3)cc2CC1=O,1.3,-4.1,0.34,14.4,138.0*
C[C@@H]1CN([C@@H](C)CO)C(=O)Cc2cc(NC(=O)CCC(F)(F)F)ccc2O[C@@H]1CN(C)Cc1ccc(Cl)c(Cl)c1,45.4,-8.2,0.431,34.9,124.2*
C[C@@H]1CN([C@H](C)CO)C(=O)c2cccc(NC(=O)CCCCCC(=O)Nc3ccccc3N)c2O[C@H]1CN(C)Cc1ccc2c(c1)OCO2,48.4,-0.2,-0.23,106.1*,122.5*
Cc1ccc(S(=O)(=O)NC(C)C(=O)Nc2cc(C(F)(F)F)ccc2Cl)cc1 (configuration not stated),1.0,0.1,.,53.3,18.5
SMILES,MITF inhib,PD-1 reversal,YB-1 expr inh,ROS inducer,NOMO-1 viab
COc1cc2oc(-c3ccc(O)cc3)cc(=O)c2c(O)c1OC,-26.6,-1.5,-0.0556,62.7,41.8
O=C(/C=N/O)Nc1cc(C(F)(F)F)cc(C(F)(F)F)c1,24.1,1.0,-0.577,-27.0,116.4*
CC1CCc2c(sc3ncnc(SCCOc4ccccc4)c23)C1 (configuration not stated),-49.6,3.6,.,-2.1,-13.2
COCCOC(=O)N1C(=O)[C@@]2(c3cc(C#CCCO)ccc31)[C@H](c1ccccc1OCCO)N1[C@H](c3ccccc3)[C@H](c3ccccc3)OC(=O)[C@H]1[C@@H]2C(=O)NC[C@H](O)c1ccccc1,.,.,0.348,29.3,.
COc1ccc(NC(=O)N(C)C[C@@H]2Oc3c(NC(=O)C4CC4)cccc3C(=O)N([C@@H](C)CO)C[C@H]2C)cc1,-11.5,0.7,0.323,86.9*,-7.9
COc1ccc(CN(C)C[C@@H]2Oc3c(NC(=O)Nc4ccc5c(c4)OCO5)cccc3C(=O)N([C@@H](C)CO)C[C@H]2C)cc1,14.6,.,0.108,10.7,87.0*
C[C@H]1CN([C@@H](C)CO)C(=O)c2cc(NC(=O)C3CCCCC3)ccc2O[C@@H]1CN(C)Cc1ccncc1,2.6,-2.1,-0.135,-1.8,25.1
COCCOC(=O)N1C(=O)[C@@]2(c3ccccc31)[C@H](C(N)=O)[C@H]1C(=O)O[C@H](c3ccccc3)[C@H](c3ccccc3)N1[C@@H]2c1ccc(OCCO)cc1,.,.,0.608,123.9*,.
C=CCNC(=O)[C@@H]1[C@H]2C(=O)O[C@H](c3ccccc3)[C@H](c3ccccc3)N2[C@H](c2ccccc2OCCO)[C@@]12C(=O)Nc1ccc(C#CC3(O)CCCCCC3)cc12,.,.,-0.221,145.7*,.
COC(=O)[C@]1(Cc2ccccc2N=[N+]=[N-])N=C(c2ccc(OCCCO)cc2)O[C@@H]1c1ccccc1CN=[N+]=[N-],.,.,-0.306,34.6,.
CSc1nc2cc(Oc3ccc4ccccc4c3)c(Cl)cc2[nH]1,.,.,.,2.3,.
